# In PubChem BioAssay AID1851 (National Center for Advancing Translational Sciences (NCATS), 2009):
# Among all 16,000 compounds or so, about 5,700 (36%) were called active. Inconclusive results (about 24%) are left out. Some of the results follow. Values without a mark were called inactive. The call rests on the fitted dose curve; in most records, active means well fitted curve in the direction sought with a large enough effect; inconclusive means small, poorly fitted or top-dose-only effect, or effect the other way; inactive means no such curve, though single readings can be large or run the other way.
# Biological target: Cytochrome P450 1A2 (Homo sapiens) (UniProt P05177)
# Test: Cytochrome panel assay with activity outcomes
# Details: recombinant CYP, pro-luciferin dealkylation, luminescence, p450-cyp1a2; series mostly up to 57.1 µM
# On the % scale 0 is the no-effect control and ±100 the full control effect.
# Chain of Cytochrome P450 1A2 (Homo sapiens) (P05177 whole entry, looked up): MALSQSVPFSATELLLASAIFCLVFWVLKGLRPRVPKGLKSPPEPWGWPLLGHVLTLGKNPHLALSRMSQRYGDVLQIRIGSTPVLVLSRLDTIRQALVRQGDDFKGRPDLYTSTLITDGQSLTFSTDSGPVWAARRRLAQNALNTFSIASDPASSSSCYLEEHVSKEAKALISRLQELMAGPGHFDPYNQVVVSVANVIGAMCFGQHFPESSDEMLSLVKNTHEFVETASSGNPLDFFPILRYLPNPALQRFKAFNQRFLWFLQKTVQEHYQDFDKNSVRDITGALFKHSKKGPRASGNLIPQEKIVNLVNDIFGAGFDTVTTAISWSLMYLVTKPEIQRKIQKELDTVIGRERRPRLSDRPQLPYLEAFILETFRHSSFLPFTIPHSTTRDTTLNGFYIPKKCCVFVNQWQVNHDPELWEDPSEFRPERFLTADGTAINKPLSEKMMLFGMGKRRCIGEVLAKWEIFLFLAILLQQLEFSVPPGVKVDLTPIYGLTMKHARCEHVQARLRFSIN
SMILES,AC50,"activity, negative = inhibition"
O=C(O)CN1CCN(Cc2ccc(F)cc2Cl)C1=O,5.62 µM (active),–
CC1(C)O[C@@H]2C[C@H]3[C@H]4C[C@H](F)C5=CC(=O)C=C[C@@]5(C)[C@@H]4[C@H](O)C[C@]3(C)[C@]2(C(=O)CO)O1,–,-10.8% [at 25.6 µM]
O=C(CNCCO)N1CCc2ccccc21,inactive,–
O=C(Nc1ccccc1)c1cc(-c2ccccc2Cl)no1,0.794 µM (active),–
CCc1ccc(N(C(=O)c2snc(C(N)=O)c2N)C(C(=O)NCCC(C)C)c2c[nH]c3ccccc23)cc1 (configuration not stated),inactive,–
O=c1n(CCCN2CCN(c3cccc(Cl)c3)CC2)nc2ccccn12,inactive,–
Cc1sc(NC(=O)C(C)C)c(C(=O)Nc2ccccc2)c1C,1.26 µM (active),–
O=C(Nc1ccc2c(c1)OCCO2)c1cc2sccc2n1Cc1ccc(F)cc1,4.47 µM (active),–
NCCc1nc(-c2nc(C(=O)O)cs2)cs1,–,-15.8% [at 11.4 µM]
Cc1cccc(CNc2cc(-c3cccc(NS(C)(=O)=O)c3)ncn2)c1,10 µM (active),–
N[C@H](C(=O)O)[C@@H](O)c1cnc[nH]1,–,-2.61% [at 11.4 µM]
O=C(Oc1ccccc1)N1CCC2(CCCN(c3cccc(-c4ccccc4)c3)C2)CC1,inactive,–
NCc1ccc(C(=O)O)cc1,–,-4.79% [at 2.29 µM]
Cc1cc(NC(=O)Nc2ccc(F)cc2)no1,10 µM (active),–
Nc1nc(Br)c2c(F)cccc2c1-c1ccc(Cl)cc1,3.55 µM (active),–
NC(=O)C[C@H](NC(=O)Cc1ccc(O)cc1O)C(=O)O,inactive,–
Cc1cc(C(F)(F)F)n2nc(-c3cnn(C)c3C(F)(F)F)c(Cl)c2n1,0.178 µM (active),–
Cc1nc(N/N=C/c2ccccc2)nc(N(C)c2ccccc2)c1[N+](=O)[O-],1.58 µM (active),–
COc1cc(OC)c(OC)cc1C=NCC1(c2ccccc2)CCCC1,8.91 µM (active),–
CO[C@@H]1COC(=O)[C@H]2CCCN2C(=O)[C@@H](C)COC(=O)C/C=C\[C@H]1C,–,1.25% [at 11.4 µM]
NS(=O)(=O)c1cc2c(cc1Cl)=NC(CCC(=O)O)=NS=2(=O)O,–,4.98% [at 11.4 µM]
CN(CCc1ccc(Cl)c(Cl)c1)CCN1CCCCCC1,31.6 µM (active),–
CCCC1S/C(=N/N=C/c2ccc(OC)cc2)N(Cc2ccc(OC)cc2)C1=O (configuration not stated),inactive,–
CC1=C(C(N)=O)C(c2ccccc2)n2nc(-c3ccncc3)nc2N1 (configuration not stated),14.1 µM (active),–
CSc1nc(N)c2ncn([C@@H]3O[C@@H](COP(=O)(O)OP(=O)(O)O)[C@@H](O)[C@H]3O)c2n1,inactive,–
CN(Cc1cc(C(C)(C)C)cc(Br)c1O)Cc1cc(C(C)(C)C)cc(Br)c1O,3.16 µM (active),–
c1ccc(CNc2ncncc2-c2ccoc2)cc1,5.01 µM (active),–
